Most compounds without a hit are left out; they make up all but 1.4% or so of the library.
NFkB transloc pot = enhancers of NFkB p65 translocation in HUVEC – imaging, IL-1B stimulus, high-content imaging, primary screen; HUVEC IL-1B NFkB p65 nuclear translocation imaging; activation, % at 2 µM; actives 0.3% (n = 94,000);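 active = activation above 40%, about the mean plus 3 SD, also judged a hit on visual image review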;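 also: percent activation is computed from the nuclear over cytoplasmic p65 intensity ratio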
IL1B cytotox = cytotoxicity in IL-1B stimulated HUVEC, primary screen, cytotoxicity control for IL-1B NFkB translocation project, imaging, Hoechst nuclear count, IL-1B stimulus; HUVEC cell count loss; cell count reduction, % at 2 µM; actives 0.41% (n = 94,000);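 active = cell count reduction more than 3 SD above the screen-wide mean, cut at about 70% in these data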;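 also: normalized per plate to untreated control cells as the no-loss baseline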
IL1B NFkB inh = inhibitors of IL-1B driven NFkB p65 nuclear import, primary screen, imaging, HUVEC, IL-1B stimulus, high-content imaging; actives 0.43% (n = 94,000); HUVEC IL-1B NFkB p65 nuclear translocation imaging; inhibition, % at 2 µM;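 active = inhibition above about 30% together with a positive call from visual inspection of the well image, limit read from the data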;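 also: nuclear over cytoplasmic p65 intensity ratio measured by imaging; 0% = IL-1B stimulated DMSO wells and 100% = unstimulated DMSO wells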
INS promoter inh = inhibitors of insulin promoter-driven GFP, primary screen, imaging, TRM-6 cells (human fetal islet line), eGFP reporter, cell count; reporter expression induced with tamoxifen; actives 0.9% (n = 130,000); AID 1273, 2008; inhibition, % at 2 µM;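 active = inhibition above the mean plus 3 SD, with well images judged a real hit on visual review, cut at about 60% in these data, passing the limit was not always enough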
The depositor's hits bear a star; ? = inconclusive; . = no result shown; ! = repeats disagree.

SMILES | NFkB transloc pot | IL1B cytotox | IL1B NFkB inh | INS promoter inh
COc1ccc(C(=O)NC(C(=O)NCC2CCCO2)C(C)C)cc1 (stereo not given) | . | . | . | 82*
CN(CC(=O)Nc1ccccn1)S(=O)(=O)c1ccc(Cl)cc1 | 16 | -20 | -16 | -56
COc1ccc(C(OCC2CO2)c2ccc(OC)cc2)cc1 (stereo not given) | . | . | . | 77*
COC(=O)Cn1ncc(N2C3CC(CC(C)(C)C3)C2C)c(Cl)c1=O (stereo not given) | . | . | . | -3
Cc1cc(C)c2c(N)c(C(=O)c3ccc(Cl)cc3)sc2n1 | . | . | . | 72*
Cc1ccc(NC(=S)N(CCCN(C)C)Cc2cc3cc4c(cc3[nH]c2=O)OCO4)c(C)c1 | . | . | . | 0
CC(=O)C1=C(C)OC(N)=C(C#N)C1c1cc2cc(C)c(C)cc2nc1Cl (stereo not given) | 43* | -18 | -43 | -21
Cc1ccc2c(c1)C(O)(CC(=O)/C=C/C=C/c1ccccc1)C(=O)N2 (stereo not given) | . | . | . | -7
COc1ccc(S(=O)(=O)N2Cc3ccccc3CC2C(=O)Nc2nccs2)cc1 (stereo not given) | -10 | -10 | 10 | 3
O=C(O)c1cccc(NC(=S)N/N=C/c2cccc(O)c2)c1 | . | . | . | 78*
COc1ccc(C(=O)NC(=S)NCC2CCCO2)cc1 (stereo not given) | . | . | . | -15
COc1ccc(C(=O)Cn2c(NCCO)nc3ccccc32)cc1 | . | . | . | -8
O=C(Nc1ccc2nc(-c3ccccc3)[nH]c2c1)c1cccs1 | 9 | -100 | -9 | 77*
COc1ccccc1OCC(=O)Nc1ccc(O)cc1C(=O)O | 0 | 12 | 0 | 19
O=C(O)CCc1ccc(S(=O)(=O)N2CCOCC2)cc1 | 0 | -10 | 0 | 30
O=C(CSc1nnc(NC(=O)Cc2ccc(F)cc2)s1)NCc1ccco1 | . | . | . | 92*
CC1CCCCC1NC(=O)c1nn(C)c(=O)c2ccccc12 (stereo not given) | 78* | -9 | -78 | -35
CC(=O)Nc1ccc(Nc2cc(-c3ccccc3)nc3ncnn23)cc1 | . | . | . | -14
COc1ccc(N(CC(=O)Nc2ccc(C)cn2)S(=O)(=O)c2c(C)noc2C)cc1 | 2 | -31 | -2 | .
CC1CCc2cc(F)ccc2N1C(=O)CCl (stereo not given) | . | . | . | -7
COC(=O)c1cn(CC(=O)Nc2ccc(F)cc2)c2ccccc12 | . | . | . | -31
COc1ccccc1CNC(=O)C(=O)NCC(c1ccco1)N1CCOCC1 (stereo not given) | . | . | . | 22
CCOC(=O)C1CCN(C(=O)c2ccc(Cl)c(Cl)c2)CC1 | -99 | 94* | 99* | -248
CN1C(=O)C(c2nnc(Nc3cccc4ccccc34)s2)C2CC1(C)Oc1ccccc12 (stereo not given) | . | . | . | 14
Cc1nc2ccsc2c(=O)n1-c1ccc(Cl)cc1 | . | . | . | 27
SMILES | NFkB transloc pot | IL1B cytotox | IL1B NFkB inh | INS promoter inh
Cn1cc(S(=O)(=O)N2CCN(c3cccc(C(F)(F)F)c3)CC2)c(=O)n(C)c1=O | -56 | -6 | 56* | .
CCn1c(-c2cccs2)nc2ccccc21 | -12 | 36 | 12 | ?
CSc1nc(N(C)NC(=O)c2ccc(Cl)cc2)c2ccccc2n1 | -34 | 36 | 34* | -38
CCn1c(SCC(=O)NCCc2ccc(F)cc2)nnc1-c1cccs1 | 36 | -46 | -36 | .
O=C(Cc1ccccc1)NCc1n[nH]c(=S)n1-c1ccc(Br)cc1 | . | . | . | -15
N#Cc1c(-n2cccc2/C=N/O)sc2c1CCCC2 | -8 | 13 | 8 | 71*
Cc1snc(S(=O)(=O)/C(C#N)=N/Nc2cccc(C(F)(F)F)c2)c1C#N | 9 | -12 | -9 | 75*
Cc1nnc(SCc2ccccc2C#N)n1-c1ccccc1 | 24 | 82* | -24 | -93
CCOc1cc(N2CCOCC2)c(OCC)cc1NC(=O)Cc1cccc2ccccc12 | 63* | 20 | -63 | 13
O=C(NC(Cc1ccccc1)c1ccc2c(c1)OCCCO2)c1ccc(F)cc1 (stereo not given) | 44* | -6 | -44 | 0
Cc1cc2[nH]c(=O)c3ccccc3n2n1 | 4 | -10 | -4 | 83*
Cc1cc(C)cc(Nc2nc3c(S(=O)(=O)c4ccccc4)nnn3c3ccccc23)c1 | . | . | . | -48
CCOc1ccccc1N(CC(=O)N1CCCCCC1)S(C)(=O)=O | 10 | -23 | -10 | -67
CCc1nnc(NC(=O)CSc2nnc(-c3ccoc3C)n2-c2ccccc2)s1 | 0 | -21 | 0 | 81*
CCSc1nnc(-c2ccccc2NC(C)=O)c(=O)[nH]1 | 6 | -38 | -4 | 71*
CN(C)CCCNS(=O)(=O)c1ccc(Cl)s1 | . | . | . | -5
O=C(CSc1ncccn1)NN=C1CCCCCC1 | . | . | . | 67*
COc1cc(CNCCc2ccccc2)cc(Cl)c1OCc1ccccc1 | . | . | . | -35
CCOC(=O)c1c(C)cc(C)n2c1nc1ccccc12 | 3 | -13 | -3 | 75*
CN(C)C(=O)CN(C)S(=O)(=O)c1ccc(Cl)cc1 | -91 | -5 | 91* | 36
c1ccc(CNc2nc3ccccc3n2CCN2CCOCC2)nc1 | 4 | -2 | -4 | .
O=C(Nc1ccccc1)N1CC=C(c2ccc(F)cc2)CC1 | 3 | 33 | -3 | ?
Cc1cc(C)c(OCCCCNCc2ccccc2)c(Cl)c1 | 5 | 10 | -5 | 8
Cc1cc(=O)c2cccc(Br)c2[nH]1 | -30 | 90* | 30* | 24
O=C(Nc1ccc(F)cc1)c1cccc2c1C(=O)N(Cc1ccccn1)C2 | -10 | 94* | 10 | -230
SMILES | NFkB transloc pot | IL1B cytotox | IL1B NFkB inh | INS promoter inh
O=C(CCCc1nc(-c2ccccc2Cl)no1)N1CCOCC1 | . | . | . | 32
CN(c1ccccc1C(=O)Nc1ccc(S(=O)(=O)N2CCCCC2)cc1)S(C)(=O)=O | -99 | 94* | 99* | -8
COCC(=O)Nc1ccc(S(=O)(=O)NCCc2ccccc2)cc1 | 25 | 2 | -25 | 100*
Cc1nc(S(=O)(=O)N(C)Cc2ccccc2)c(C#N)c(C)c1Cl | -31 | -8 | 31* | 6
COc1ccccc1-c1cc(C(F)(F)F)nc(S(=O)(=O)CCCC(=O)NC(C)C)n1 | -26 | -8 | 26 | .
CCCn1nnc(NC(=O)c2cc(Br)ccc2OC)n1 | 2 | -25 | -2 | 84*
O=C(C1CCN(c2nnc(-n3cccc3)s2)CC1)N1CCN(c2cccc(C(F)(F)F)c2)CC1 | -12 | -18 | 12 | 29
N/C(Cc1ccc([N+](=O)[O-])cc1)=N\OC(=O)c1ccc(Br)o1 | . | . | . | 71*
O=C(c1cccc(F)c1)n1nnc2ccccc21 | 13 | 19 | -13 | 81*
Cc1cc(NC(=O)COc2ccc(N(C)S(=O)(=O)c3ccccc3)cc2)no1 | 13 | -1 | -13 | 79*
COc1cc(/C=C(\C#N)C(=O)NCC2CCCO2)ccc1OC(C)C (stereo not given) | . | . | . | 70*

Screening results: PubChem BioAssay, Columbia University Molecular Screening Center
